This passage reports outcome and AC50 results from PubChem BioAssay (EPA / NIEHS).

Each structure is given as a SMILES string. Where “and” joins values, the source holds several entries; their conditions need not be identical. Equal entries are not always repeated. Inconclusive results are not listed. Calls of active or inactive are those of the source. The calls were made as follows: active = hit-call score of the fitted dose curve at least 0.9, where 1 is the maximum; inconclusive = response in the unintended direction; inactive = score below 0.9.

Test [1] concerns the target human Constitutive Androstane Receptor (CAR), NR1I3 (gene 9970) (UniProt Q14994). Briefly: NVS_NR_hCAR_Antagonist: NovaScreen (NVS) Nuclear Receptor Binding Assay for human Constitutive Androstane Receptor Antagonism (CAR) (AID 2283344). An outline of the steps: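 Single 25 uM duplicate primary screen, with concentration-series follow-up on actives. Cell-free binding format run in antagonist mode, TR-FRET signal taken 1 h post-dose; activity is signal loss relative to DMSO.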

In test [2] the target is Estrogen receptor (Homo sapiens) (UniProt P03372). Kind of test: OT_ER_ERaERa_1440: Odyssey Thera (OT) 24-hour HEK293T Protein-Complementation Assay for Estrogen Receptor-alpha/-alpha Homodimer (AID 2283349).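 Also: hits raise fluorescence above DMSO for agonists and antagonists alike.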 Summed up:
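HEK293T, stable ERα LBD (aa 310-547) homodimer PCA; 24 h compound exposure; mean fluorescence intensity (nuclear for agonists, nuclear plus cytoplasmic for antagonists) vs vehicle; positive fitting direction, DMSO baseline.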

Test [3] addresses Bile acid receptor (Homo sapiens) (UniProt Q96RI1). Briefly: NVS_NR_hFXR_Antagonist: NovaScreen (NVS) Nuclear Receptor Binding Assay for human Farnesoid X Receptor Antagonism (FXR) (AID 2283350). Summed up:
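Antagonist-format time-resolved FRET binding assay with extracted human receptor protein, read 1 hour after compound addition. Compounds first screened at 25 uM in duplicate, then actives tested in concentration series, with loss of signal relative to DMSO.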

For test [4], the target named is Estrogen receptor (Homo sapiens) + Estrogen receptor beta (Homo sapiens) (UniProt P03372+Q92731). Kind of test: OT_ER_ERaERb_0480: Odyssey Thera (OT) 8-hour HEK293T Protein-Complementation Assay for Estrogen Receptor-alpha/-beta Heterodimer (AID 2283352). An outline of the steps: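 Increase in mean fluorescence intensity, measured by laser scanning plate cytometry, reported ER-alpha/ER-beta LBD complementation in HEK293T cells after 8 h chemical exposure. DMSO served as baseline; basal signal is low, punctate and cytoplasmic.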

The next test has as its system NCBI gene 100848466. Briefly: NVS_NR_bPR: NovaScreen (NVS) Nuclear Receptor Binding Assay for bovine Progextron Receptor (PR) (AID 2283343).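 Also: actives lower bound radioligand signal below DMSO meaning displacement of the label.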 An outline of the steps: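 Competitive radioligand binding with membranes from bovine uterus, scintillation read-out at 18 h post-dose. Compounds first tested in duplicate at 25 uM, then actives in concentration series; loss-of-signal relative to DMSO.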

Test [5] concerns the target bovine Estrogen Receptor (ER), ESR1 (gene 407238) (UniProt P49884). Briefly: NVS_NR_bER: NovaScreen (NVS) Nuclear Receptor Binding Assay for bovine Estrogen Receptor (ER) (AID 2283345).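 Also: actives lower the bound radioligand count which means they displace the ER ligand.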 An outline of the steps: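 Cell-free radioligand binding with bovine uterine membrane extracts, read 18 hours after dosing by scintillation counting. Loss of signal versus DMSO baseline indicates displacement. Primary screen run in duplicate at 25 uM, actives followed in concentration series.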

Test [6] addresses chimpanzee Androgen Receptor (AR), AR (gene 747460) (UniProt O97775). Kind of test: NVS_NR_cAR: NovaScreen (NVS) Nuclear Receptor Binding Assay for chimpanzee Androgen Receptor (AR) (AID 2283346).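 Also: radioligand displacement from AR measured by scintillation counting in a cell-free assay; a loss of bound radioligand signal versus DMSO counts as binding.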 Summed up: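 Cell-free competition binding with insect-cell (Sf9/Sf21) extracted chimpanzee AR; scintillation signal from lysate at 72 h. Screened in duplicate at 25 uM, then concentration-response for actives; fitting relative to DMSO.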

Test [7] deals with Estrogen receptor (Homo sapiens) (UniProt P03372). Briefly: NVS_NR_hER: NovaScreen (NVS) Nuclear Receptor Binding Assay for human Estrogen Receptor (ER) (AID 2283348). Summed up: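 Cell-free MCF7-derived ER preparation, specific radioligand displaced by test compound, read by scintillation counting 18 h post-dosing. Duplicate single-point 25 uM screen, then concentration-response confirmation; DMSO baseline.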

Test [8] has the same target. Kind of test: OT_ER_ERaERa_0480: Odyssey Thera (OT) 8-hour HEK293T Protein-Complementation Assay for Estrogen Receptor-alpha/-alpha Homodimer (AID 2283351).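 Also: rise in fluorescence from reassembled reporter fragments on ERα LBD homodimer in nucleus or whole cell.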 Summed up:
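Measures ERα LBD (aa 310-547) homodimer complementation in stably transfected HEK293T at 8 h post-dose, with fluorescence intensity quantified on a laser scanning cytometer relative to DMSO controls.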

For test [9], the target named is Bile acid receptor (Homo sapiens) (UniProt Q96RI1). Kind of test: NVS_NR_hFXR_Agonist: NovaScreen (NVS) Nuclear Receptor Binding Assay for human Farnesoid X Receptor Agonism (FXR) (AID 2283347). Summed up: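 Agonist-mode FXR assay read by time-resolved FRET 1 h after compound addition, using isolated human receptor protein without cells. Duplicate 25 uM single-point primary screen, concentration series for confirmed actives; DMSO as baseline.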
Chain of Bile acid receptor (Homo sapiens) (Q96RI1 whole entry, looked up): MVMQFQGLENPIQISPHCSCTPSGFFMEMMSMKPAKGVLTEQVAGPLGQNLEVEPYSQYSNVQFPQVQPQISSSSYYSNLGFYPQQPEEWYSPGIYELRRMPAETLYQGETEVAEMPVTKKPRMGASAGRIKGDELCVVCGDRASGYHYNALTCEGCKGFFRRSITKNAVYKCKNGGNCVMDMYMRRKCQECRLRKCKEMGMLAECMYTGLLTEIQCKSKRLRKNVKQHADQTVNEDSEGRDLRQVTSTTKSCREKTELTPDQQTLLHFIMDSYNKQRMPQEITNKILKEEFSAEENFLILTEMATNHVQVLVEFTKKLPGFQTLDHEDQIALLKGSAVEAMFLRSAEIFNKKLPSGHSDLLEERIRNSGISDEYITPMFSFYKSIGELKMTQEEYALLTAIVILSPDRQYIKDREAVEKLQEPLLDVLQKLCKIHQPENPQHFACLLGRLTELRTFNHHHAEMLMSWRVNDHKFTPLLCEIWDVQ

Chain of Estrogen receptor (Homo sapiens) + Estrogen receptor beta (Homo sapiens) (P03372 whole entry, looked up, the tested form may be a part): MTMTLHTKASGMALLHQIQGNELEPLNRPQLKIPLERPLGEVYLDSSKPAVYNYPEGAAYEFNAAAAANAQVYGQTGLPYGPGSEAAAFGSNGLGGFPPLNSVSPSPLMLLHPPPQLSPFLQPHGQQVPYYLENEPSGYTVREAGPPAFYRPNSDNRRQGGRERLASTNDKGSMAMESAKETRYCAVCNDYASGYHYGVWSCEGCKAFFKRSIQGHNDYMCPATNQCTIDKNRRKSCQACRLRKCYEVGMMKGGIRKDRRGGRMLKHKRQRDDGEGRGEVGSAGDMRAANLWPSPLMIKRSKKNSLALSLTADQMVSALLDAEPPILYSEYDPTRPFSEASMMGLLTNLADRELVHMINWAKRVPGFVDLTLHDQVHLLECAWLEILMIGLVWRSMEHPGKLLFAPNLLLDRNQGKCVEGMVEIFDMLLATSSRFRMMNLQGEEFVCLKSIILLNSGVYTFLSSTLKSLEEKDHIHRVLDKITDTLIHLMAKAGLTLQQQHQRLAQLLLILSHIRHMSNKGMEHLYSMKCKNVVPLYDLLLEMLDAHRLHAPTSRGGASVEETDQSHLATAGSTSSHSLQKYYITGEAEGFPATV
Chain of Estrogen receptor (Homo sapiens) + Estrogen receptor beta (Homo sapiens) (Q92731 whole entry, looked up, the tested form may be a part): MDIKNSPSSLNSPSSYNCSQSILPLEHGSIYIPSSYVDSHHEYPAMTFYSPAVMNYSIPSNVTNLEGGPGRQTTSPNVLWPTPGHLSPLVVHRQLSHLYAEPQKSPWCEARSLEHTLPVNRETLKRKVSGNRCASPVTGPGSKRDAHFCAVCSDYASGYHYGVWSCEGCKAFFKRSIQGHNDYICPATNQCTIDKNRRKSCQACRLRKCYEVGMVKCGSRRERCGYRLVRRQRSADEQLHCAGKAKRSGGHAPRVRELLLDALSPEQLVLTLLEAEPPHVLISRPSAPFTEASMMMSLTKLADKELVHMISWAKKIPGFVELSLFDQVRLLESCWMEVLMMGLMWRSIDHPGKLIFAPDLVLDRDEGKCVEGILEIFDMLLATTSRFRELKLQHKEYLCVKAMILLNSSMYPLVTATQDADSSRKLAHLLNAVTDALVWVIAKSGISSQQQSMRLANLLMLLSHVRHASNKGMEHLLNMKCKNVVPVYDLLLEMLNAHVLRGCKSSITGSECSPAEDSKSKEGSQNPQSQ
Chain of Estrogen receptor (Homo sapiens) (P03372 whole entry, looked up, the tested form may be a part): as the sequence (P03372 whole entry, looked up, the tested form may be a part) above
Chain of chimpanzee Androgen Receptor (AR), AR (gene 747460) (O97775 whole entry, looked up): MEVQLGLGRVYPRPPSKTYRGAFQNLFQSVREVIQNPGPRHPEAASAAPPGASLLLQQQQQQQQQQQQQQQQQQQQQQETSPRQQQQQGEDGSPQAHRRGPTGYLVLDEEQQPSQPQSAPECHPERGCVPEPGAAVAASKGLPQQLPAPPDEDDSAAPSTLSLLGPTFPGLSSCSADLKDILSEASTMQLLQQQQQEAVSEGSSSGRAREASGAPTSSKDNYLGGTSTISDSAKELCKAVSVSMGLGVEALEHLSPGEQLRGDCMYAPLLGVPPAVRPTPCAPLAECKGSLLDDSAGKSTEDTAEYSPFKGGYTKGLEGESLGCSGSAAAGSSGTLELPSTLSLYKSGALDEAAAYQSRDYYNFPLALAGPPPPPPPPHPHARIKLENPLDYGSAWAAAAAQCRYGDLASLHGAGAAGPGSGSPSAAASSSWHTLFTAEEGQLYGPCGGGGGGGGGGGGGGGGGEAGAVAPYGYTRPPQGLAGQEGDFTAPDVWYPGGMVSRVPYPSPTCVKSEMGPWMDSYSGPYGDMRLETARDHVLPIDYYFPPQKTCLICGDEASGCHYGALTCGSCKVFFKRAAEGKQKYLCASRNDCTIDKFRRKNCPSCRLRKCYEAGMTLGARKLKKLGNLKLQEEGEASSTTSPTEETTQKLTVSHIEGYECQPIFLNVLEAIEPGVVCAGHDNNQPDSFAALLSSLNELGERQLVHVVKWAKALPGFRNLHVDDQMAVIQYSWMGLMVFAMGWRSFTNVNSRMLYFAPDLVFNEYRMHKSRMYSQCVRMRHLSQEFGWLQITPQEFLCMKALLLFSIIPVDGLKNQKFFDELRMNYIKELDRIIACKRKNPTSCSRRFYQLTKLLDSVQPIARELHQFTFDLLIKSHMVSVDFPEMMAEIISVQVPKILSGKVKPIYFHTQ
Chain of bovine Estrogen Receptor (ER), ESR1 (gene 407238) (P49884 whole entry, looked up): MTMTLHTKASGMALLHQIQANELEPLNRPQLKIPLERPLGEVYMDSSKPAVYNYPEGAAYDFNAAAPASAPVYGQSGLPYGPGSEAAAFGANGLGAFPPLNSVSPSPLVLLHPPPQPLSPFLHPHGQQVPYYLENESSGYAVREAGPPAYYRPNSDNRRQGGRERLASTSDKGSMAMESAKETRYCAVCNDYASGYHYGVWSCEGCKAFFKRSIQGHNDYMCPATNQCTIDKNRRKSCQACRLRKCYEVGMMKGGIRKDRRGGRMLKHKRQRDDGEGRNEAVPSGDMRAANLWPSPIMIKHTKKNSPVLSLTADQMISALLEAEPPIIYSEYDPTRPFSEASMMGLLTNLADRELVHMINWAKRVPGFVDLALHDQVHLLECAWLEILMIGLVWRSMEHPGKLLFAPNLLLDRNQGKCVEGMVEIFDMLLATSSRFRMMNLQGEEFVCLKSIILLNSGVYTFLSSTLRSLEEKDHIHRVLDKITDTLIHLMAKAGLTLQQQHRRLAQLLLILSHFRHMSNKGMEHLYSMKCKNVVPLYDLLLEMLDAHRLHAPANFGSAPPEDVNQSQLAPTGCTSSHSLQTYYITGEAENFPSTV
Chain of human Constitutive Androstane Receptor (CAR), NR1I3 (gene 9970) (Q14994 whole entry, looked up): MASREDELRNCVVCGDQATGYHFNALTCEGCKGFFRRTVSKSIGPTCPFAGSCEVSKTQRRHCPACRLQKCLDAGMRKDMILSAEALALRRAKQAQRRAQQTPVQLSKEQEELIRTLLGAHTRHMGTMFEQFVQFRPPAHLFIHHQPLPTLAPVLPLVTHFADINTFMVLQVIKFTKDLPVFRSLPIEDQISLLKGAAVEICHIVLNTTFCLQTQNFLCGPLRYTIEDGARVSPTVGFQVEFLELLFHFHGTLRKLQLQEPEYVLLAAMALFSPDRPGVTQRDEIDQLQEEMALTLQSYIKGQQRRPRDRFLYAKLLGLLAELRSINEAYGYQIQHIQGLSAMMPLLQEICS

Take `Cc1cc2c3c(c1)C(c1ccccc1)=N[C@@H](NC(=O)c1ccncc1)C(=O)N3CC2`: the outcome in test [1], in test [2], in test [3] and in test [4] was inactive.

Take `CC(C)(O)C(=O)Nc1ccc([N+](=O)[O-])c(C(F)(F)F)c1`: the AC50 was 4.47 µM (active) in the test with NCBI gene 100848466; 155 nM (active) and 268 nM (active) in [6]. Also, the compound was classed as inactive in test [5], in [7], in [2] and in test [4].

As to `CCCN(CCC)N=O`, the result in test [1], in test [7], in test [2], in [8] and in [4] was inactive.

Regarding `C[C@]12CCC(=O)C=C1CC[C@@H]1[C@@H]2CC[C@@]2(C)[C@H]1CC[C@]2(C)O`, the AC50 with NCBI gene 100848466 is 0.149 µM (active); in [6], 2.09 nM (active) and 6.55 nM (active); in [7], 6.34 µM (active) and 6.28 µM (active) and 6.19 µM (active). The outcome in test [5], in test [9], in test [2] and in [8] was inactive.

Consider `CC#Cc1cc(C)nc(Nc2ccccc2)n1`, for which the result in test [2] and in test [4] was inactive.

Regarding `Sc1ccccc1`, the compound was called inactive in test [2].

With `ClC1=C(Cl)[C@]2(Cl)[C@@H]3[C@H]4C[C@H]([C@@H]5O[C@H]45)[C@@H]3[C@@]1(Cl)C2(Cl)Cl`, the call in [7] and in test [2] was inactive.

Regarding `Cc1ccccc1O`, the call in test [2] and in test [4] was inactive.

For `N#Cc1ccc(N(CC(N)=O)CC(F)(F)F)cc1C(F)(F)F`, the AC50 in test [6] was 17.8 nM (active). For the same compound, the result in [2], in [8] and in test [4] was inactive.

With `CCCCCCOC(=O)c1ccccc1C(=O)OCCCCCC`, the compound was classed as inactive in test [2] and in test [8].

Turning to `C=CC(N)=O`, the outcome in test [2] and in [8] was inactive.

Regarding `O=C(NC(=O)c1c(F)cccc1F)Nc1cc(Cl)c(OC(F)(F)C(F)F)c(Cl)c1`, the call in test [2] and in [4] was inactive.

On to `COS(=O)(=O)OC`, for which, in [2], the compound was classed as inactive.
